SMILES strings stand for the structures. “And” between values parts separate entries of the source, which are not always exact repeats. Equal values may be shown once. Records with an inconclusive call do not appear. Some structures have more than one record in an assay (separate samples or runs), and their calls can disagree. The source made the active and inactive calls. Unless noted, the call rests on the fitted dose curve; in most records, active means well fitted curve in the direction sought with a large enough effect in the repeat runs; inconclusive means weak or mixed curves; inactive means no such curve, though single readings can be large; an effect the other way counts as inactive or inconclusive.

A short description of assay [1]: Caspase-3/7 induction in CHO-K1 cells by small molecules, qHTS assay (AID 1346980). Further: nearly all actives have a fitted effect of over 15% in size. The procedure, abridged: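 Wild-type CHO-K1 cells exposed to compounds for 17hr at 37 C, 5% CO2. Caspase-3/7 activity then measured by Caspase-Glo 3/7 luminescence after 30min at room temperature.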
On the technique in general: In qHTS, concentration-response curves come from the screen itself.

The nature of assay [2]: Caspase-3/7 induction in HepG2 cells by small molecules, qHTS cell viability counter screen (AID 1346981). Further: nearly all actives have a fitted effect of over 30% in size. Further: potency means the concentration at half of the fitted maximal effect. An outline of the steps: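 Viability determined by CellTiter-Fluor fluorescence in HepG2 wells also used for the luminescent Caspase-Glo 3/7 read. Compounds were present for 16 hr at 37 C, 5% CO2 before reagent addition.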
The target of assay [3] is Nuclear receptor subfamily 1 group I member 2 (Homo sapiens) (UniProt O75469). Kind of assay: Human pregnane X receptor (PXR) small molecule agonists, qHTS assay (AID 1346982). Further: nearly all actives have a fitted effect of over 35% in size. Further: potency means the concentration at half of the fitted maximal effect. The procedure, abridged: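 Compound-induced hPXR transactivation of a CYP3A4 luciferase reporter was scored in HepG2 PXR-Luc cells over 24 hr at 37 C, 5% CO2, by luminescence.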
Chain of Nuclear receptor subfamily 1 group I member 2 (Homo sapiens) (O75469 whole entry, looked up): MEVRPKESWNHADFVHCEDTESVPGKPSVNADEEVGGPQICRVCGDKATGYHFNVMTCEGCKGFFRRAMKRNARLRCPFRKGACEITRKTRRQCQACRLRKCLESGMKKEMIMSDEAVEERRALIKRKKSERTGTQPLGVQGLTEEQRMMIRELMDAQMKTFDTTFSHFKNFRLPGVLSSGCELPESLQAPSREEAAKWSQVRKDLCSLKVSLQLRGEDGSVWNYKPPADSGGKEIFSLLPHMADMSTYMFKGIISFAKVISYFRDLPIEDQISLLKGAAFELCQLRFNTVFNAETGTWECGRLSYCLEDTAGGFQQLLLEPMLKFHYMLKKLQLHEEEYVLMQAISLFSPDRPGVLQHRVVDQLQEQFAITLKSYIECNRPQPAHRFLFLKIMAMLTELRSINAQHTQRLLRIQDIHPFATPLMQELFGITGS
The target is the same in assay [4]. Kind of assay: CYP3A4 induction through human pregnane X receptor (PXR) by small molecules, qHTS assay (AID 1346984). Further: nearly all actives have a fitted effect of over 40% in size. An outline of the steps: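 Readings come from a luciferase reporter: DPX-2 cells, which are HepG2 cotransfected with PXR and a CYP3A4-promoter construct, were exposed to test compounds for 24 h at 37C before One-Glo detection.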
Assay [5] shares this target. Kind of assay: Human pregnane X receptor (PXR) activation by small molecules, qHTS assay (AID 1346985). Further: nearly all actives have a fitted effect of over 40% in size. An outline of the steps:
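DPX-2 cells (HepG2 co-transfected with a PXR response element and a CYP3A4-promoter luciferase construct) were seeded at 2,000 per well, rested 5 hr at 37C, then exposed to DMSO-dissolved compounds for 24 hr. Activation was read as luciferase luminescence.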

The target in assay [6] is Acetylcholinesterase (Homo sapiens) (UniProt P22303). Nature of the assay: Acetylcholinesterase (AChE) small molecule antagonists: colormetric cell-based qHTS assay (AID 1347395; calls by dose curve; further: nearly all actives have a fitted effect of over 30% in size; further: potency means the concentration at half of the fitted maximal effect). An outline of the steps: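 Homogeneous whole-cell format. SH-SY5Y cells seeded overnight, dosed with compound (30 min, 37 C, 5% CO2), then given DTNB/acetylthiocholine cocktail for 90 min at 37 C; colorimetric signal.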
Chain of Acetylcholinesterase (Homo sapiens) (P22303 whole entry, looked up): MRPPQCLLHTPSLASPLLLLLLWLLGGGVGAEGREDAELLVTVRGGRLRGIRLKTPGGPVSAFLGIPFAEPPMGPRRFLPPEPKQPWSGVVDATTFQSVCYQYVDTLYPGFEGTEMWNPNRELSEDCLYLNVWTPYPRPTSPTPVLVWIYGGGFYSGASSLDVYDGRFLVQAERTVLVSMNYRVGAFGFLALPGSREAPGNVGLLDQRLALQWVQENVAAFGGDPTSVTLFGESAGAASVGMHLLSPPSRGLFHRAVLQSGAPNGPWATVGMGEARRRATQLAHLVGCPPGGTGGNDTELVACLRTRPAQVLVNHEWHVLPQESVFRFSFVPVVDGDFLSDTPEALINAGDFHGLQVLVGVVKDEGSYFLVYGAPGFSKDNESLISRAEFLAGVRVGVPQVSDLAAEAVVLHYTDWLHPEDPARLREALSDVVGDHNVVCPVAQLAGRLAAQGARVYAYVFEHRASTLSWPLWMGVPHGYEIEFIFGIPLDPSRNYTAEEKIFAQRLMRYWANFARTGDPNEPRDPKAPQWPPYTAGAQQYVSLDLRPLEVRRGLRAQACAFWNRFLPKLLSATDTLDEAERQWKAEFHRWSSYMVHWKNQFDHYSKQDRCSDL

The target is the same in assay [7]. Kind of assay: Acetylcholinesterase (AChE) small molecule antagonists: enzyme-based qHTS assay (AID 1347397; calls by dose curve; further: nearly all actives have a fitted effect of over 55% in size). The note with it: Potency: AChE enzyme activity inhibition. The procedure, abridged: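 Recombinant human AChE (50 mU/mL) preincubated with compound 30 min at room temperature; acetylthiocholine plus DTNB then added, and thiocholine formation read colorimetrically after 10 min at room temperature. DMSO served as vehicle control.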

Assay [8] shares this target. Kind of assay: Acetylcholinesterase (AChE) small molecule antagonists: fluorescence cell-based qHTS assay (AID 1347398; calls by dose curve; further: nearly all actives have a fitted effect of over 50% in size; further: potency means the concentration at half of the fitted maximal effect). The note with it: Potency: AChE activity. The procedure, abridged: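 SH-SY5Y cells (2000/well), attached overnight, incubated with compound 30 min at 37 C. Acetylthiocholine plus Thiolite Green then added for 40 min at room temperature. Thiocholine fluorescence (Ex/Em 490/520 nm) reports cellular AChE activity.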

Assay [9] has the same target. Kind of assay: Acetylcholinesterase (AChE) small molecule antagonists: enzyme-based qHTS assay with human liver microsomes (AID 1347399; calls by dose curve; further: nearly all actives have a fitted effect of over 60% in size; further: potency means the concentration at half of the fitted maximal effect). The following applies: Potency: qHTS inhibition. An outline of the steps:
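Recombinant human AChE (50 mU/mL in the enzyme mix) and human liver microsomes (0.25 mg/mL final) were preincubated with compound and NADPH (0.25 mg/mL final) for 30 min at 37 C. Acetylthiocholine/DTNB was then added; thiocholine was read colorimetrically after 10 min at room temperature.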

Assay [10] addresses Cytochrome P450 2D6 (Homo sapiens) (UniProt P10635). Nature of the assay: Cytochrome P450 Family 2 Subfamily D Member 6 (CYP2D6) small molecule antagonists: luciferase reporter qHTS assay (AID 1671196). Further: nearly all actives have a fitted effect of over 50% in size. Further: potency means the concentration at half of the fitted maximal effect. An outline of the steps: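 Each well received CYP2D6 with its proluciferin substrate and chemical, sat 10 min, then got NADPH regeneration solution for 1 h at room temperature. Luminescence in RLU served as the activity measure.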

In assay [11] the target is Cytochrome P450 2C19 (Homo sapiens) (UniProt P33261). Nature of the assay: Cytochrome P450 Family 2 Subfamily C Member 19 (CYP2C19) small molecule antagonists: luciferase reporter qHTS assay (AID 1671197). Further: nearly all actives have a fitted effect of over 65% in size. Further: potency means the concentration at half of the fitted maximal effect. An outline of the steps: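 Enzyme-substrate mix with proluciferin substrate (P450-Glo CYP2C19 system) preincubated with compounds 10 min at room temperature; NADPH regeneration solution added, 37C for 1 h; detection reagent stops reaction, luminescence read after 20 min. Ketoconazole positive control.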
Chain of Cytochrome P450 2C19 (Homo sapiens) (P33261 whole entry, looked up): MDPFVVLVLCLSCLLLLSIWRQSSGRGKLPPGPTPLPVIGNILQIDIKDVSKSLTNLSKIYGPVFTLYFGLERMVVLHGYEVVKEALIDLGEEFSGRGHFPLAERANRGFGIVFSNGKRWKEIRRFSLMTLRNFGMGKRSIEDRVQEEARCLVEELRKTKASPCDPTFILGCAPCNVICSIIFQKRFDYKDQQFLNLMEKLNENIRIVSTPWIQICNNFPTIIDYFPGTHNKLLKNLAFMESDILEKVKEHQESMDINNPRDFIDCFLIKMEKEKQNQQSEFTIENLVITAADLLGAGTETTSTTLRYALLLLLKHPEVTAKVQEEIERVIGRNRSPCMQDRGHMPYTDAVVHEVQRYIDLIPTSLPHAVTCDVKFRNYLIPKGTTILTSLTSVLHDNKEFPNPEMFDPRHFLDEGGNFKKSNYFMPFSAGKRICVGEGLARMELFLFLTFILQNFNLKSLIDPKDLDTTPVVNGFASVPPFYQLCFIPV
(A reporter such as luciferase makes a cellular process visible.)

Assay [12] concerns the target Cytochrome P450 2C9 (Homo sapiens) (UniProt P11712). Kind of assay: Cytochrome P450 Family 2 Subfamily C Member 9 (CYP2C9) small molecule antagonists: luciferase reporter qHTS assay (AID 1671198). Further: nearly all actives have a fitted effect of over 50% in size. Further: potency means the concentration at half of the fitted maximal effect. The procedure, abridged: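 P450-Glo proluciferin substrate with CYP2C9 enzyme; 10 min RT preincubation, then NADPH regeneration 1 h at 37C; luciferin detection reagent 20 min RT, luminescence in relative luminescence units.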

Assay [13] addresses Cytochrome P450 1A2 (Homo sapiens) (UniProt P05177). Kind of assay: Cytochrome P450 Family 1 Subfamily A Member 2 (CYP1A2) small molecule antagonists: luciferase reporter qHTS assay (AID 1671199). Further: nearly all actives have a fitted effect of over 50% in size. Further: potency means the concentration at half of the fitted maximal effect. The procedure, abridged: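 Enzymatic CYP1A2 assay, human, luminescent: 10 min compound–enzyme–substrate preincubation, 1 h NADPH-dependent turnover, 20 min detection step, room temperature throughout. Reduced light indicates lower CYP1A2 activity.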

Assay [14] concerns the target Voltage-gated inwardly rectifying potassium channel KCNH2 (Homo sapiens) (UniProt Q12809). Kind of assay: Human Ether-a-go-go-Related Gene (hERG) channel small molecule antagonists: fluorescence cell-based qHTS assay (AID 1671200). The procedure, abridged:
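Thallium served as the potassium surrogate; its influx into dye-loaded U2OS cells carrying the channel was measured by fluorescence over 2 min.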
(In general: hERG is a cardiac potassium channel; its block is linked to QT prolongation.)

The target of assay [15] is Cytochrome P450 3A4 (Homo sapiens) (UniProt P08684). Nature of the assay: Cytochrome P450 Family 3 Subfamily A Member 4 (CYP3A4) small molecule antagonists: luciferase reporter qHTS assay (AID 1671201). Further: nearly all actives have a fitted effect of over 50% in size. Further: potency means the concentration at half of the fitted maximal effect. The procedure, abridged: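 Relative luminescence units after 20 min with luciferin detection reagent served as read-out. Beforehand, CYP3A4 turned over a proluciferin substrate for 1 h at room temperature with NADPH regeneration, following 10 min compound preincubation.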
Chain of Cytochrome P450 3A4 (Homo sapiens) (P08684 whole entry, looked up): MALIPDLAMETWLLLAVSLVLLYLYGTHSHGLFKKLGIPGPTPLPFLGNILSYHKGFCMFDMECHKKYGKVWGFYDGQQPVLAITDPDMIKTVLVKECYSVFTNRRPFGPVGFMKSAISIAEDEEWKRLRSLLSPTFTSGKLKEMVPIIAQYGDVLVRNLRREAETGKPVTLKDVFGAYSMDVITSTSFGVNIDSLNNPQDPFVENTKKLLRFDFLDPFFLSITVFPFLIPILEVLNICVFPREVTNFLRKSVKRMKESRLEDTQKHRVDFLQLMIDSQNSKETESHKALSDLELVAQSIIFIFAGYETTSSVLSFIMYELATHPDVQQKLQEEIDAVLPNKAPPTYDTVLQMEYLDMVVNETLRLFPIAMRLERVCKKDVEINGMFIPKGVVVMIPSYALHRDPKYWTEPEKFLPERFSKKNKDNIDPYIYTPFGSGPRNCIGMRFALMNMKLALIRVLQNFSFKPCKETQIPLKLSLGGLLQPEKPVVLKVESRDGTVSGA

Chain of Cytochrome P450 2D6 (Homo sapiens) (P10635 whole entry, looked up): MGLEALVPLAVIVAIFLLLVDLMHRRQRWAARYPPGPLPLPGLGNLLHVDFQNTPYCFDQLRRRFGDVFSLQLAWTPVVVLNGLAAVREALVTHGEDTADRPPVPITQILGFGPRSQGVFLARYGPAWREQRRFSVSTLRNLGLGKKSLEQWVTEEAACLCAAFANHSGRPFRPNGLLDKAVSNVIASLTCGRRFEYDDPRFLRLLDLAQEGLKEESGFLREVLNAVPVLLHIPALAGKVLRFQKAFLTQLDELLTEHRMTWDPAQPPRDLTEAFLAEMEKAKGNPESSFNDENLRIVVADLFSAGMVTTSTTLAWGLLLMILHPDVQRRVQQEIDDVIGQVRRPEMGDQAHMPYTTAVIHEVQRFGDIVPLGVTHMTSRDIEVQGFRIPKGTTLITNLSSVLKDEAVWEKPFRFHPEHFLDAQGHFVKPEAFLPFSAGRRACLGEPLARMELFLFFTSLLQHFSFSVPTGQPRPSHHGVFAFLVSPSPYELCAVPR
Chain of Voltage-gated inwardly rectifying potassium channel KCNH2 (Homo sapiens) (Q12809 whole entry, looked up): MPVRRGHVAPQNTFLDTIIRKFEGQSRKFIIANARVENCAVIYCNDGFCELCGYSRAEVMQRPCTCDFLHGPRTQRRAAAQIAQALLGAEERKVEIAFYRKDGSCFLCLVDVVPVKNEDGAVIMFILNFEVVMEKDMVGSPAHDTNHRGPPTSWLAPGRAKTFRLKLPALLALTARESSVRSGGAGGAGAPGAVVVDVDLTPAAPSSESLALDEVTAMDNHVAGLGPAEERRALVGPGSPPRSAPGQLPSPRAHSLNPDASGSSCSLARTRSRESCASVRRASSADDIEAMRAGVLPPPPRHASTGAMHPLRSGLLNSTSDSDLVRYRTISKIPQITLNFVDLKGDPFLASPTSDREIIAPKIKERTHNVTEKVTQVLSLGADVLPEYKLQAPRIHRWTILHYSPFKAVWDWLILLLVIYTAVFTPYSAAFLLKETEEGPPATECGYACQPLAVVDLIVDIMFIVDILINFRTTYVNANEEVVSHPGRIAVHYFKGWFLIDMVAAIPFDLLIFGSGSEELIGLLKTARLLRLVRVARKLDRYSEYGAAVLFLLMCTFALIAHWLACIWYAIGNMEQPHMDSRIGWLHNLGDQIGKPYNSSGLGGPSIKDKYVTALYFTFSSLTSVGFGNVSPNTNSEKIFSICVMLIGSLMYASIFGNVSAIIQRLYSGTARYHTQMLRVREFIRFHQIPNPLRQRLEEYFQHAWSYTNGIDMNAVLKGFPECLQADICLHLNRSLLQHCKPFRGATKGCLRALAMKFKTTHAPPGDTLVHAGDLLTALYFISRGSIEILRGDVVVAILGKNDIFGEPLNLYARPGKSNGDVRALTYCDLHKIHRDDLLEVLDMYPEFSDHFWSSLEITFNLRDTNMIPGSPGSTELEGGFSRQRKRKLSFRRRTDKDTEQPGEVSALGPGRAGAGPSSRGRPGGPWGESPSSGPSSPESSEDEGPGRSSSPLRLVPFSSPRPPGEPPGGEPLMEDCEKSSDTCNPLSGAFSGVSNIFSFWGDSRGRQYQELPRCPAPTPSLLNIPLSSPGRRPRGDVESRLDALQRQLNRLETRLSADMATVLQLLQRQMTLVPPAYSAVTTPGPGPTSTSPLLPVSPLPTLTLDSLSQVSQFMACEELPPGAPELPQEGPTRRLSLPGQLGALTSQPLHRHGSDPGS
Chain of Cytochrome P450 1A2 (Homo sapiens) (P05177 whole entry, looked up): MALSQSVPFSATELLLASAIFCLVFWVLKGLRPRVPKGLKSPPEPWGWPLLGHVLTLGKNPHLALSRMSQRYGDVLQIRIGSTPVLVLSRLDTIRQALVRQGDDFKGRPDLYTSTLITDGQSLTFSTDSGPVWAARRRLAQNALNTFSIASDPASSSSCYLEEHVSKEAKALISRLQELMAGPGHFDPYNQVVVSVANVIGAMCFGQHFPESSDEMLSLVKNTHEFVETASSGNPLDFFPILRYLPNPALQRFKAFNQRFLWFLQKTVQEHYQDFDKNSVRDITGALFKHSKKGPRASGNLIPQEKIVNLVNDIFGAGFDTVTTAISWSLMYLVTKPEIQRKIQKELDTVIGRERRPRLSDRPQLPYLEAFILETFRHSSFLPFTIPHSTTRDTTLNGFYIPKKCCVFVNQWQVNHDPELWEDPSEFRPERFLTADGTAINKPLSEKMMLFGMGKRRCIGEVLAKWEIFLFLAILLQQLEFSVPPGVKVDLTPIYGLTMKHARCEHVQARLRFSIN
Chain of Cytochrome P450 2C9 (Homo sapiens) (P11712 whole entry, looked up): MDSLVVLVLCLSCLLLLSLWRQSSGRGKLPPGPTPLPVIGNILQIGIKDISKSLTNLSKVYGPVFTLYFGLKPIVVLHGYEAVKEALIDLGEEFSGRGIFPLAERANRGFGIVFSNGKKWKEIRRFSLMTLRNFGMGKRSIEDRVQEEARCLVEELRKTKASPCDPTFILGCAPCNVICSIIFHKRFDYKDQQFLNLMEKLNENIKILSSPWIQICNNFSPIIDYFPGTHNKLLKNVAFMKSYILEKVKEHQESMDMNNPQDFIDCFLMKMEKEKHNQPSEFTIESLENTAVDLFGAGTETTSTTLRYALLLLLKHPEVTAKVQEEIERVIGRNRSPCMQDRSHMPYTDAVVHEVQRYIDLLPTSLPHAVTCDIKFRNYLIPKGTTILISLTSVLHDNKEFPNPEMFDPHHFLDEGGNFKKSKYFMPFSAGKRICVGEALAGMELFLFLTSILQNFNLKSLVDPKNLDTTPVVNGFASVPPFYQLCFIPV

As to `O=[N+]([O-])c1ccc([As](=O)(O)O)cc1`, the compound was called inactive in [1] and in assay [4]. For the same compound, the Potency result in assay [2], in assay [3], in assay [5], in assay [6], in assay [7] and in [8] was “inactive” each time. The Potency entry in [9], in assay [10], in assay [11], in assay [12], in assay [13] and in assay [14] was “inactive” throughout. Further, the Potency result in assay [15] is “inactive”.
For the compound `OC(O)C(Cl)(Cl)Cl`, the result in assay [1] and in [4] was inactive. In addition, the Potency result in assay [2], in assay [3], in assay [5], in assay [10], in assay [11] and in assay [13] was “inactive” throughout. The Potency result in assay [14] and in assay [15] was “inactive” throughout.
In the case of `CN=C=S`, the compound was classed as inactive in assay [1]. Also, the Potency result in assay [2], in assay [6], in [7], in [8], in assay [9] and in [10] was “inactive” each time. The Potency entry in assay [12], in [14] and in assay [15] was “inactive” in each case. Moreover, the Potency is 30.9 µM (active) and inactive in assay [3]; 80.4 µM (active) and inactive in assay [11]; 40.3 µM (active) in assay [13].
Consider `O=C(O)c1ccccn1`, for which the call in assay [1] and in assay [4] was inactive. Moreover, the Potency result in assay [2], in assay [3], in assay [5], in [6], in [7] and in assay [8] was “inactive” each time. For the same compound, the Potency result in [9], in [10], in assay [11], in [12], in assay [13] and in assay [14] was “inactive” in each case. For the same compound, the Potency entry in assay [15] is “inactive”.
`COC(=O)NC(=S)Nc1ccccc1NC(=S)NC(=O)OC`: the outcome in assay [1] was inactive. Moreover, the Potency result in assay [2], in [6], in [7], in [8], in [9] and in assay [10] was “inactive” each time. Besides, the Potency entry in assay [14] is “inactive”. The Potency is 61.1 µM (active) and 48.6 µM (active) in [3]; 63.3 µM (active) and 22.4 µM (active) in [11]; 39.9 µM (active) in assay [12]; 31.7 µM (active) in [13].
On to `O=C1CCCN1`, for which the compound was classed as inactive in [1]. The Potency result in assay [2], in assay [6], in assay [7], in assay [8], in assay [9] and in [10] was “inactive” throughout. The Potency entry in assay [12], in assay [13] and in assay [14] was “inactive” in each case. In addition, the Potency in assay [3] is 69.3 µM (active) and inactive; in assay [11], 8.05 µM (active) and inactive; in assay [15] it was 7.17 µM (active) and inactive.
In the case of `Cc1ccccc1O`, the result in assay [1] was inactive. The Potency result in assay [2], in assay [3], in assay [6], in assay [7], in assay [8] and in [9] was “inactive” in each case. The Potency result in assay [10], in assay [11], in assay [12], in [14] and in assay [15] was “inactive” throughout. Further, in assay [13], the Potency was 39.9 µM (active).
Regarding `CC(C)(C)OOC(C)(C)C`, the compound was called inactive in [1]. Moreover, the Potency result in assay [2], in [3], in [6], in [7], in [8] and in assay [9] was “inactive” each time. In addition, the Potency entry in assay [10], in [11], in [12], in assay [13], in assay [14] and in [15] was “inactive” in each case.
As to `ClCCBr`, the compound was called inactive in [1]. The Potency entry in assay [2], in assay [3], in [6], in [7], in assay [8] and in assay [9] was “inactive” throughout. Moreover, the Potency entry in assay [12], in [13], in assay [14] and in assay [15] was “inactive” each time. For the same compound, the Potency in assay [10] is 35.5 µM (active) and inactive; in assay [11], 79.4 µM (active) and inactive.
`COCCl`: the compound was classed as inactive in assay [1]. For the same compound, the Potency in assay [2] is 35.7 µM (active) and inactive; in [3], 56.6 µM (active) and inactive; in assay [11], 33 µM (active) and 22.6 µM (active); in assay [13], 20.1 µM (active). The Potency result in [6], in [7], in [8], in assay [9], in [10] and in assay [12] was “inactive” in each case. Moreover, the Potency entry in assay [14] and in assay [15] was “inactive” each time.
As for `Nc1ccc(Oc2ccc(N)cc2)cc1`, in [1], the call was inactive. Moreover, the Potency result in [2], in assay [6], in [7], in assay [8], in [9] and in assay [13] was “inactive” each time. Further, the Potency result in assay [14] was “inactive”. In addition, the Potency is 62 µM (active) in assay [3]; 36.1 µM (active) and 31.7 µM (active) in assay [10]; 18.1 µM (active) and 20 µM (active) in assay [11]; 14.4 µM (active) and 8.94 µM (active) in assay [12]; 18.1 µM (active) and inactive in assay [15].
On to `CCOP(=S)(OCC)Oc1cnc2ccccc2n1`, for which the call in [1] was inactive. Also, the Potency result in [2], in [7] and in assay [14] was “inactive” in each case. Moreover, the Potency result is “inactive and 30.6 µM (active)” in [3]; “inactive and 35.6 µM (active)” in [6]; “inactive and 35.6 µM (active)” in assay [8]; “inactive and 1 µM (active)” in assay [9]; 35.6 µM (active) in [10]; “inactive and 448 nM (active)” in [11]. For the same compound, the Potency entry in assay [12] is “inactive and 1.12 µM (active)”; in [13], “inactive and 2.24 µM (active)”; in [15] it was “inactive and 6.33 µM (active)”.
Consider `CCC12COCN1COC2`, for which the call in assay [1] was inactive. The Potency result in assay [2], in assay [3], in [6], in assay [7], in [8] and in [9] was “inactive” in each case. Besides, the Potency entry in assay [10], in assay [12], in assay [13] and in assay [14] was “inactive” each time. Also, the Potency in [11] is 35.6 µM (active); in assay [15] it was 40 µM (active) and inactive.
Consider `Cc1ccc([N+](=O)[O-])cc1C`, for which the compound was classed as inactive in assay [1]. The Potency result in assay [2], in assay [3], in [6], in assay [7], in assay [8] and in [9] was “inactive” each time. Besides, the Potency result in [10], in assay [11], in assay [12], in [13], in assay [14] and in assay [15] was “inactive” each time.
For the compound `C#CC(C)(C)NC(=O)c1cc(Cl)cc(Cl)c1`, the outcome in assay [1] was inactive. The Potency result in assay [2], in assay [6], in [7], in assay [8], in [9] and in [10] was “inactive” throughout. Also, the Potency entry in assay [14] is “inactive”. Also, the Potency in assay [3] is 49 µM (active) and 30.6 µM (active); in assay [11], 8.04 µM (active) and 39.9 µM (active); in assay [12] it was 71.7 µM (active) and inactive; in assay [13], 5.07 µM (active) and 15.9 µM (active); in [15], 20.2 µM (active) and 35.6 µM (active).

The values are drawn from PubChem BioAssay (Tox21).
